Inconclusive results are not listed. Active and inactive are the calls of the source. Unless noted, calls come from the whole dose curve; as a rule, active = well fitted curve in the direction sought with a large enough effect; inconclusive = small, poorly fitted or top-dose-only effect, or another doubt; inactive = no such curve, though single readings can be large; an effect the other way counts as inactive or inconclusive.
Experiments:
[1] = target: Lysosomal acid glucosylceramidase (Homo sapiens) (UniProt P04062); experiment: Glucocerebrosidase-p2 (AID 348; in the data active = potency below about 10 µM; note: potency is the fitted concentration of half-maximal effect); conditions: purified GBA, blue fluorogenic substrate, 40 min
Lysosomal acid glucosylceramidase (Homo sapiens), sequence (P04062 whole entry, looked up): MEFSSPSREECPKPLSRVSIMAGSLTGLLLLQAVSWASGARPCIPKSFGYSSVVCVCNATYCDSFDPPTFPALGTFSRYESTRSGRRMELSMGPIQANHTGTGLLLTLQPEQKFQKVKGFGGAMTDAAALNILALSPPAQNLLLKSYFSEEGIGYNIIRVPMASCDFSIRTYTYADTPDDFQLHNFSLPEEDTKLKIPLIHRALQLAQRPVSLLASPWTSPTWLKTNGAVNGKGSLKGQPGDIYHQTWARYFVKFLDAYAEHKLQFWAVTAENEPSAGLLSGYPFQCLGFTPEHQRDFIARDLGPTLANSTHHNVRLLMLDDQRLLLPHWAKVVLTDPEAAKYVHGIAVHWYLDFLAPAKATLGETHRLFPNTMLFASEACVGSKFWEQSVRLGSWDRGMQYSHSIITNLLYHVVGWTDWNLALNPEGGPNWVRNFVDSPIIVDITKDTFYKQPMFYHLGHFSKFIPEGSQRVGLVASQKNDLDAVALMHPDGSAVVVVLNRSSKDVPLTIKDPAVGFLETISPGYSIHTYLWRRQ
Method in brief: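 Normal human glucocerebrosidase (0.2 nM) with blue fluorogenic substrate (80 uM final) in citrate/phosphate pH 5.9 with 10mM sodium taurocholate, 0.01% tween-20; 40 min RT, NaOH/glycine stop; fluorescence Ex 365/Em 440; AC50 from a titration from 0.6 nM upwards.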

[2] = AP1 Signaling Pathway (AID 357; active = well fitted curve in either direction with a large enough effect, not every such curve was filed as active;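 note: ME-180 reporter cells stimulated with EGF at its EC50 level; % is set by controls: 0 for no effect and ±100 for the full control effect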); conditions: ME-180 AP-1-bla reporter, EGF-induced, beta-lactamase ratio, 5 h; at 7.69 µM (top of the series) unless noted
Method in brief: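 Cells are seeded overnight, exposed to compound titrations and an EC50 level of EGF for 5 hours at 37 °C, then loaded with CCF4 dye for 2.5 hours. Beta-lactamase activity under the AP-1 element is read as a blue/green ratio.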

[3] = target: Cytochrome P450 1A2 (Homo sapiens) (UniProt P05177); experiment: p450-cyp1a2 (AID 410; calls by dose curve; note: potency is the fitted concentration of half-maximal effect); conditions: recombinant CYP1A2, luciferin-ME demethylation, luminescence; series mostly up to 57 µM
Cytochrome P450 1A2 (Homo sapiens), sequence (P05177 whole entry, looked up): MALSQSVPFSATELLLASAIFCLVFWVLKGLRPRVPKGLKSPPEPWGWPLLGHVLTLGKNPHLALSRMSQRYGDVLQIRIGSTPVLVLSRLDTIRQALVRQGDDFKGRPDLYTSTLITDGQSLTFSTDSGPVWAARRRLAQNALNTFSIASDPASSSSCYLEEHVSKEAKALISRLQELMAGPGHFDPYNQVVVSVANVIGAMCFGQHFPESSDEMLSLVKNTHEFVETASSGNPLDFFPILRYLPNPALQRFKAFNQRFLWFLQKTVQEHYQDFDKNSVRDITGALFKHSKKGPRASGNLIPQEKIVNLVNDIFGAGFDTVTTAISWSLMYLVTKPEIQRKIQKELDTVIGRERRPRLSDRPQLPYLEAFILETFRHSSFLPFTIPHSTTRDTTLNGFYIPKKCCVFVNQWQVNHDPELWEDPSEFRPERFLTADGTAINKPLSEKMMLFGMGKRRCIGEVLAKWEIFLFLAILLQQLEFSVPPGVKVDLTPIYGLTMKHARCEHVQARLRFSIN
Method in brief: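 O-Demethylation of luciferin 6' methyl ether by human CYP1A2 is monitored as luciferase luminescence. Substrate sits at Km (100uM); enzyme is 20nM. Values are scaled to 57 uM furafylline as maximal inhibition.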

[4] = NFAT Signaling Pathway (AID 444; active = well fitted curve in either direction with a large enough effect, not every such curve was filed as active;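 note: carbachol stimulus at about its EC50 of 1 µM final; % is set by controls: 0 for no effect and ±100 for the full control effect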); conditions: Jurkat NFAT-bla M1, carbachol, beta-lactamase ratio, 5 h; at 7.69 µM (top of the series) unless noted
Method in brief: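 Jurkat cells with NFAT-driven β-lactamase reporter and co-expressed M1 receptor, stimulated with carbachol (final 1 uM, ~EC50), compound titration, 5 h at 37 °C. CCF4 loaded 1 h at RT; 460/530 nm ratio gave %activity and AC50.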

[5] = Stat Signaling Pathway (AID 446; active = well fitted curve in either direction with a large enough effect, not every such curve was filed as active;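 note: ME-180 cervical cancer cells given 40 pM IL-6 alongside compound; SIE-controlled beta-lactamase reporter measured as 460/530 nm FRET emission ratio; % is set by controls: 0 for no effect and ±100 for the full control effect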); conditions: ME-180 SIE beta-lactamase reporter, IL-6 stimulated, 5 h; at 7.69 µM (top of the series) unless noted
Method in brief: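 Overnight-plated ME-180 cells bearing a STAT Inducible Element beta-lactamase reporter; 5 h co-exposure to compound and 40 pM IL-6; values normalized to 300 pM IL-6 and 125 nM JAK inhibitor controls.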

[6] = target: Glucocorticoid receptor (Homo sapiens) (UniProt P04150); experiment: GR-GFP Redistribution (AID 450;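 active = compounds whose dose series gives a full or clear partial fitted curve of increased nuclear translocation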; note: potency is the fitted concentration of half-maximal effect); conditions: U2OS GR-GFP nuclear translocation, laser cytometry, 2 h
Glucocorticoid receptor (Homo sapiens), sequence (P04150 whole entry, looked up, the tested form may be a part): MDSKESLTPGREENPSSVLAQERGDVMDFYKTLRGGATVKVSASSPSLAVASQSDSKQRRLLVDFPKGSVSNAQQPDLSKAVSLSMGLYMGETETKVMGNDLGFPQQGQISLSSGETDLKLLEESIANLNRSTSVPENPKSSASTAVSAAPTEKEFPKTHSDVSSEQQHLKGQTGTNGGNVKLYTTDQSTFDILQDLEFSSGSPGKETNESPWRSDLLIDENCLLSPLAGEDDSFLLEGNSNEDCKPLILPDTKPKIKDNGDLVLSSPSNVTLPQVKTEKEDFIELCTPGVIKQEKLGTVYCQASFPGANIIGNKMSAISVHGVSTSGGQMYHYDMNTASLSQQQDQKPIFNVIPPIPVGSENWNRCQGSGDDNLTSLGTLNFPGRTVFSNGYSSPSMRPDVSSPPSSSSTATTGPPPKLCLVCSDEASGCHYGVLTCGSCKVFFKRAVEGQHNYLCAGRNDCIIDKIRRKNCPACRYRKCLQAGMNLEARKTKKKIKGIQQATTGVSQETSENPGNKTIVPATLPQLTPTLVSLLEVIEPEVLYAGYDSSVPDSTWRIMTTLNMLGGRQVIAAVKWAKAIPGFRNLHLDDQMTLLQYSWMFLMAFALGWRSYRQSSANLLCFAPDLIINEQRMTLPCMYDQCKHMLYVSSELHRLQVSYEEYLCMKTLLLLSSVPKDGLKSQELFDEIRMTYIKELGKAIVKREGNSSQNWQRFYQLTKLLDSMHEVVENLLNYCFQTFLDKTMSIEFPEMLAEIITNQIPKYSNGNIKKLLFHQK

[7] = target: Glucocorticoid receptor (Homo sapiens) (UniProt P04150); experiment: GR-EFC Redistribution (AID 451; calls by dose curve; note: potency is the fitted concentration of half-maximal effect); conditions: CHO-K1 GR-EFC translocation, beta-gal luminescence, 2 h
Method in brief: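 CHO-K1 cells expressing nuclear EA and GR-ED fragments of b-gal; compounds titrated up to 46 uM final, 2 h at 37 C. GR nuclear translocation read as complemented b-gal luminescence after 1 h RT detection.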

[8] = target: Mitogen-activated protein kinase 10 (Mus musculus) (UniProt Q61831); experiment: JNK3 AlphaScreen Assay (AID 530; active = well fitted curve in either direction with a large enough effect, not every such curve was filed as active;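 note: kinase came from lysate of stimulated human HepG2 cells; signal reports phosphorylation of biotinylated GST-cJun 1-79 at Ser73 with 10 µM ATP; % is set by controls: 0 for no effect and ±100 for the full control effect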); conditions: JNK3 lysate, c-Jun phosphorylation; series mostly up to 57.1 µM
Method in brief: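 Activity was read by AlphaScreen after JNK3-containing HepG2 lysate (cytokine pre-activated) phosphorylated biotinylated GST-cJun with 10 uM ATP at room temperature. Phospho-Ser73 cJun antibody with Protein-A acceptor beads provided detection.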

[9] = target: 3',5'-cyclic-AMP phosphodiesterase 4B (Homo sapiens) (UniProt Q07343); experiment: qHTS Assay for Inhibitors of PDE-IV (AID 607; active = well fitted activation curve with a large enough effect in the main read-out, with a control signal flat, not every such curve was filed as active; note: % of control where 0% means no effect); conditions: HEK293 ACTOne CNG channel cells, membrane potential fluorescence; series mostly up to 22.9 µM
3',5'-cyclic-AMP phosphodiesterase 4B (Homo sapiens), sequence (Q07343 whole entry, looked up): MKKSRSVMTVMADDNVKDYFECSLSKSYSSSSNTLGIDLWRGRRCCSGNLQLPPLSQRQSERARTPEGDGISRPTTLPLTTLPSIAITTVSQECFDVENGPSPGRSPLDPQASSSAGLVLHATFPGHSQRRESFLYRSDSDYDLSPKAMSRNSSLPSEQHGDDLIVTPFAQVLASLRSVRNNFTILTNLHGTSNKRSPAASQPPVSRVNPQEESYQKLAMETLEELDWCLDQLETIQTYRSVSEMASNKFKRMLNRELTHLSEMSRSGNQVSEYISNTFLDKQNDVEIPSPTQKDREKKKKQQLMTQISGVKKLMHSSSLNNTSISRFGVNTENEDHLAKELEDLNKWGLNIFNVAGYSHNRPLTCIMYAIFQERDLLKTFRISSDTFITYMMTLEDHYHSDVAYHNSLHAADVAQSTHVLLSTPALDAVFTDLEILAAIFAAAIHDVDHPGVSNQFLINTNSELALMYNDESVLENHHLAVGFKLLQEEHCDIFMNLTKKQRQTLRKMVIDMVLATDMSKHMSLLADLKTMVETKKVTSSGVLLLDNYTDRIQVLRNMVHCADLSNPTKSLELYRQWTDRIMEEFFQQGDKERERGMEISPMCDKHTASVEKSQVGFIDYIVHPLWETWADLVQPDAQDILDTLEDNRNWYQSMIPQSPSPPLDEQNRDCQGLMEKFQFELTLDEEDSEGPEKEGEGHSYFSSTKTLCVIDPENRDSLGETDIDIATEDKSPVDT
Method in brief: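 Live HEK293 cells with a modified cyclic nucleotide-gated (CNG) channel report intracellular cAMP via membrane-potential dye fluorescence (ex 535/em 590 nm). Endogenous PDE-IV was targeted. Compounds were tested at up to 22.9 uM final; RO 20-1724 100 uM served as control.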

[10] = Confirmation and Secondary Assay for Modulators of Hemoglobin Beta Chain Splicing at IVS2 654 locus (AID 910); conditions: HeLa EGFP-654 splicing reporter, GFP fluorescence, 48 h; series mostly up to 38.3 µM;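 note: HeLa cells stably carrying EGFP split by mutant beta-globin IVS2-654 intron; % of control where 0% means no effect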
Method in brief: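 HeLa cells stably expressing EGFP interrupted by β-globin IVS2-654 intron, seeded overnight in Opti-MEM/2% FCS, then treated 2 days at 37 °C. Restored splicing read as total peak GFP intensity per well by laser scanning cytometry (488 nm excitation, 500–520 nm emission); 500 nM antisense PNA as control.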

[11] = Confirmation and Secondary Assay for Modulators of Hemoglobin Beta Chain Splicing at IVS2 705 locus (AID 930); conditions: HeLa EGFP-705 splicing reporter, GFP fluorescence, 48 h; series mostly up to 38.3 µM;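 note: HeLa cells stably expressing the EGFP-705 splicing reporter; GFP fluorescence per well restored by corrected splicing of the IVS2-705 intron in EGFP; % of control where 0% means no effect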
Method in brief: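 Assay measures total GFP intensity per well in HeLa EGFP-705 cells after 2 days with compound; mis-splicing normally truncates EGFP, so fluorescence indicates corrected splicing.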

[12] = qHTS Assay for Lipid Storage Modulators (AID 1519; calls by dose curve); conditions: Drosophila S3 cells, BODIPY lipid droplet/cell ratio, laser cytometry, cells loaded with oleic acid; for activity change, negative = inhibition: at 57.5 µM (top of the series)
Method in brief: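 Cells seeded at 5,000 per well were treated with compounds over a concentration series and loaded with oleic acid (400 uM, as added). Lipid droplet fluorescence (488 nm excitation, 500-530 nm channel) was read by laser-scanning cytometry and normalized to 20 uM Triacsin C.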

[13] = target: Ubiquitin carboxyl-terminal hydrolase 1 (Homo sapiens) (UniProt O94782); experiment: Inhibitors of USP1/UAF1: Pilot qHTS (AID 504865); conditions: purified USP1/UAF1, Ub-rhodamine cleavage fluorescence; series mostly up to 54.9 µM;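 note: rhodamine fluorescence freed from ubiquitin-rhodamine substrate followed over time; top concentration of the series differs between compounds; % is set by controls: 0 for no effect and ±100 for the full control effect; nearly all actives have a fitted effect of over 35% in size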
Ubiquitin carboxyl-terminal hydrolase 1 (Homo sapiens), sequence (O94782 whole entry, looked up): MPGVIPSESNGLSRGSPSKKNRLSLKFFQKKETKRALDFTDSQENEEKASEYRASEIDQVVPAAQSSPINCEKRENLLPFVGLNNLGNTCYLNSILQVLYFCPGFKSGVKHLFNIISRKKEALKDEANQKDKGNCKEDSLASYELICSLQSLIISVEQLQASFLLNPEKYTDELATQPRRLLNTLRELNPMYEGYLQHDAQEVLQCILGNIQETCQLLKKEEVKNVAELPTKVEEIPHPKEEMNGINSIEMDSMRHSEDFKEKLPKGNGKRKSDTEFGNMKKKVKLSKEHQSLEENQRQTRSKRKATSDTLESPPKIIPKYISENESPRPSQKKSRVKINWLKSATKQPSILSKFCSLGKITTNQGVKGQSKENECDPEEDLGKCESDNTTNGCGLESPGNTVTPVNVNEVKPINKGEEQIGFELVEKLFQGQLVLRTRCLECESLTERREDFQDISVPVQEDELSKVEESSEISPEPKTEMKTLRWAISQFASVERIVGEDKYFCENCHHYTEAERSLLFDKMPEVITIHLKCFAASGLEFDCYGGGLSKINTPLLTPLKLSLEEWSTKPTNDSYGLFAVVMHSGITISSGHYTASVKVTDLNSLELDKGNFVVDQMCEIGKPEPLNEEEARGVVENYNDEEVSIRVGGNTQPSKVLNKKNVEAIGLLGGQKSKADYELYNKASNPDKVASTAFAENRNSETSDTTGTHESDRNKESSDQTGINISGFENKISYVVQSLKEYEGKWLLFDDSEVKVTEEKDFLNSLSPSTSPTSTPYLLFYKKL
Method in brief: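 Deubiquitinase activity followed as kinetic rhodamine fluorescence release from 150 nM Ub-Rho. 1 nM USP1/UAF1 with compound, after 15 min room-temperature preincubation, in HEPES pH 7.8 buffer containing TCEP, EDTA, BSA and Tween-20.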

[14] = Confirmatory qHTS for small molecule stabilizers of the endoplasmic reticulum resident proteome: Secreted ER Calcium Modulated Protein (SERCaMP) assay (AID 1508628); conditions: SERCaMP secreted luciferase ER calcium/proteostasis reporter; series mostly up to 76.3 µM; note: potency is the fitted concentration of half-maximal effect; nearly all actives have a fitted effect of over 40% in size
Method in brief: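 Reporter secretion upon ER calcium depletion (100 nM thapsigargin, 4 h, 37C) is measured as medium luminescence with coelenterazine, after 16 h compound pretreatment of SH-SY5Y-GLuc-SERCaMP cells; primary at three concentrations up to 38.3 uM, follow-up at 11 (up to 76.6 uM).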

[15] = target: Dual specificity protein kinase CLK4 (Homo sapiens) (UniProt Q9HAZ1); experiment: qHTS Assay for Inhibitors of CDC-like Kinase 4 (Kinase-Glo Assay) (AID 1770); conditions: recombinant Clk4, Kinase-Glo ATP depletion luminescence; series mostly up to 66.7 µM; note: % is set by controls: 0 for no effect and ±100 for the full control effect; nearly all actives have a fitted effect of over 65% in size
Dual specificity protein kinase CLK4 (Homo sapiens), sequence (Q9HAZ1 whole entry, looked up): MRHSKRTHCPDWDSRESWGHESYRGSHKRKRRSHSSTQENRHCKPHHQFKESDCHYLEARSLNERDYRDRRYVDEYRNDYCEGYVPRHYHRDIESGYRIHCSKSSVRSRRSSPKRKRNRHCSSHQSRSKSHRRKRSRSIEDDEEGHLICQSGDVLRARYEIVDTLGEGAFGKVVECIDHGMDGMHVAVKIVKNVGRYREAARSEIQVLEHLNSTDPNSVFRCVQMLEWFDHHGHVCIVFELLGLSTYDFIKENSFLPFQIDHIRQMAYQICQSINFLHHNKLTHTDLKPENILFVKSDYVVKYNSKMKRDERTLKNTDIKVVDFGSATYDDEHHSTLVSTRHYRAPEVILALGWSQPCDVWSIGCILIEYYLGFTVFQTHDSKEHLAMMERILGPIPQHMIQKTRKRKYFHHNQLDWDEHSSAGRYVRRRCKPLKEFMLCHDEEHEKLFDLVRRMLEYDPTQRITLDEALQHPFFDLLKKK
Method in brief: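 Luminescent ATP-depletion read-out (Kinase-Glo) after 4.5 h room-temperature reaction of Clk4 (25 nM final) with RS peptide (100 uM) and ATP (1 uM), pH 7.5 Tris buffer with MgCl2 and DTT.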

[16] = target: Dual specificity protein kinase CLK4 (Homo sapiens) (UniProt Q9HAZ1); experiment: qHTS Assay for Inhibitors of CDC-like Kinase 4 (ADP-Glo Assay) (AID 1771); conditions: recombinant CLK4, ADP-Glo luminescence; series mostly up to 80 µM; note: % is set by controls: 0 for no effect and ±100 for the full control effect; nearly all actives have a fitted effect of over 70% in size
Method in brief: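 Compounds are pin-transferred onto substrate mix (100 uM RS peptide, 1 uM ATP), then 25 nM Clk4 is added. After 1 hr at room temperature, ADP-Glo reagent runs 45 min, detection reagent 30 min, then luminescence is read.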

[17] = target: Dual specificity protein kinase CLK4 (Homo sapiens) (UniProt Q9HAZ1); experiment: qHTS Assay for Inhibitors of CDC-like Kinase 4 (ADP-FP Assay) (AID 1795); conditions: Transcreener ADP fluorescence polarization; series mostly up to 50 µM;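 note: recombinant human CLK4 phosphorylating RS repeat peptide at 1 µM ATP; % is set by controls: 0 for no effect and ±100 for the full control effect; nearly all actives have a fitted effect of over 60% in size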
Method in brief: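 Kinase activity was measured as ADP production using Transcreener orange tracer (4 nM) and ADP antibody (1 ug/mL) fluorescence polarization, with ADP calculated from a calibration curve. The 1 h reaction contained 6.25 nM Clk4, 1 uM ATP and 100 uM RS peptide at pH 7.5 with Mg2+.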

[18] = Counterscreen qHTS for small molecule stabilizers of the endoplasmic reticulum resident proteome: GLuc-NoTag assay (AID 1508627); conditions: Gaussia luciferase NoTag secretion counterscreen, luminescence, thapsigargin 100 nM for final 4 h; series mostly up to 76.4 µM;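 note: 0% = thapsigargin alone and -100% = DMSO vehicle control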
Method in brief: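 Counterscreen line: SH-SY5Y-GLuc-NoTag. Seed, 5 h; compound, 19 h; thapsigargin 100 nM, 4 h; 37C/5% CO2. Readout: secreted GLuc luminescence, coelenterazine 0.07x final, no lysis.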

[19] = qHTS Assay for Identification of Small Molecule Agonists for Hypoxia Response Element Signaling Pathway (AID 914; active = well fitted activation curve with a large enough effect in the signal ratio, with a control signal flat, not every such curve was filed as active; the % refers to the signal ratio; note: potency is the fitted concentration of half-maximal effect); conditions: ME-180 (cervical carcinoma) HRE-bla reporter, beta-lactamase ratio, CoCl2, 17 h; activation: stronger effect = higher value
Method in brief: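 Compounds in a titration series were added to ME-180 reporter cells alongside an EC50 level of CoCl2. After 17 hours, beta-lactamase activity was read as the 460nm/530nm emission ratio of CCF4, giving AC50 values.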

[20] = measured here: cell count channel max response
[21] = measured here: lipid channel max response

N#Cc1cccc(-c2nc(N3CCNCC3)c3ccccc3n2)c1
inactive: Potency [1] > 11.4 µM | activity change, negative = inhibition [2] 5.75% | activity change, negative = inhibition [4] 10.9% | activity, negative = inhibition [5] 11.7% | Potency [6] > 46 µM | Potency [7] > 46 µM | outcome [8] | Potency [9] | outcome [10] | outcome [11] | activity change, negative = inhibition [12] 6.61% | Potency [13]
11.8%: max response [12, 21]
6.46%: max response [12, 20]
active: Potency [3] 2.51 µM | Potency [14] 11.2 µM

Cc1nc2cnc(N3CCN(C)CC3)nc2n(-c2ccccc2)c1=O
7.19%: max response [12, 21]
active: Potency [3] 3.98 µM
7.22%: max response [12, 20]
inactive: activity change, negative = inhibition [2] -10.2% | activity change, negative = inhibition [4] -6.35% | activity, negative = inhibition [5] -7.64% | Potency [6] > 9.22 µM | Potency [7] > 46 µM | outcome [8] | Potency [9] | activity change, negative = inhibition [12] 2.71% | Potency [15] | Potency [16] | Potency [17] | Potency [13] | Potency [18]

COc1ccccc1-c1cncnc1NCCN1CCOCC1
4.66%: max response [12, 21]
active: Potency [19] 2.51 µM
4.25%: max response [12, 20]
inactive: Potency [1] > 11.4 µM | activity, negative = inhibition [5] 1.09% | Potency [6] > 46 µM | Potency [7] > 46 µM | outcome [8] | Potency [9] | outcome [10] | outcome [11] | activity change, negative = inhibition [12] 0.65% | Potency [13] | Potency [18]
